# The supplement of paper PMC4723716
# Over roughly 3,600 compounds, “viability index relative to DMSO control” has its median near 0.81; the lowest 2% begin near 0.13. The entries come from a sample that favours the lowest values as a whole.
# System: Plasmodium falciparum NF54 stage V gametocytes
# Experiment: viability index relative to DMSO control (fraction); higher = less gametocyte killing
# Conditions: 1.25 µM, incubation time: 72 h
# 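Note: Saponin-lysis sexual stage assay in serum-free medium: MitoTracker Red CMXRos staining plus saponin, high-content imaging, particle count per well divided by plate mean of DMSO wells.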
row,Structure (SMILES),viability index
1,Oc1ccccc1C=Nc1ccccc1[Te]c1ccccc1N=Cc1ccccc1O,0.0513
2,N#CC1=C(N)Oc2c(c(=O)oc3ccccc23)C1c1ccoc1 (stereo not given),1.08
3,NC(=O)CN1CC(O)CC1=O (stereo not given),0.0308
4,Cc1ccc(-n2c(C)c(C(=O)c3ccccc3)c3cc(O)ccc32)cc1,1.24
5,CC(C)N1CC=C(c2c[nH]c3ccccc23)CC1,0.887
6,C=CC1CN2CCC1CC2C(OC(=O)c1ccco1)c1ccnc2ccccc12 (stereo not given),0.46
7,CN1CCN(c2ccc(NC(=O)Oc3ccccc3)cc2)CC1,0.798
8,Cc1c2ccccc2c(C)c2ccccc12,1.04
9,O=c1cccc2n1CC1CC2CN(Cc2cccc(O)c2)C1 (stereo not given),0.898
10,O=C(Cn1c2ccccc2c(=O)c2ccccc21)Nc1ccc(Cl)cc1C(=O)c1ccccc1,0.781
11,COc1ccc(-c2ccc(C=C3C(=O)NC(=S)NC3=O)o2)cc1Cl,0.866
12,OC1(c2ccc(Cl)c(C(F)(F)F)c2)CCN(CCOC2c3ccccc3CSc3ccc(Cl)cc32)CC1 (stereo not given),0.589
13,C=CC1CN2CCC1C(C(O)c1ccnc3ccc(OC)cc13)C2 (stereo not given),0.411
14,CC(C)NC(=O)c1cn(Cc2ccccc2)cc(C(=O)NCCc2nc3ccccc3[nH]2)c1=O,0.942
15,COc1ccc(CC2NCC(O)C2OC(C)=O)cc1 (stereo not given),0
